Sampled rows, rich in hits. Any-hit rate of the full collection: about 32%.
CYP2C19 inhib: blockers of cytochrome P450 2C19 activity – biochemical, luminescence, ADME assay, primary screen. 96,000 compounds, 21% hits. P33261. inhibition, % at 5 µM. CYP2C19 Supersomes, luciferin-H EGE luminescence, 30 min;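 active = CYP2C19 inhibition above a set limit at 5 µM in the primary screen, cut at about 50% in these data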;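 also: plate controls were negative control wells for no effect and 2.5 mM tranylcypromine positive control for full effect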
Target sequence (P33261 whole entry, looked up): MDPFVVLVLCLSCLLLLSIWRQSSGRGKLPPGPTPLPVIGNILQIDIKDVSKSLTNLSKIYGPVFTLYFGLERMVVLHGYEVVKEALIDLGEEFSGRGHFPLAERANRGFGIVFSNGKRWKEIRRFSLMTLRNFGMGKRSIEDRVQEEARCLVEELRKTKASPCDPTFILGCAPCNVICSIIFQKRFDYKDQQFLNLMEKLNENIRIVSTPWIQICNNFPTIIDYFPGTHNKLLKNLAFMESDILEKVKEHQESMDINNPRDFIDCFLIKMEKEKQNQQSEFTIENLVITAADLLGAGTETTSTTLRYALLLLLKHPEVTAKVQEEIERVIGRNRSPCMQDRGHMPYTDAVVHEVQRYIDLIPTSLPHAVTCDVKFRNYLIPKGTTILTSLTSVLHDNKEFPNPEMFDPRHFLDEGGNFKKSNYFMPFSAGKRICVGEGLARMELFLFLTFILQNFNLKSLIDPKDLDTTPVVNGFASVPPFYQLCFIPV
CYP2C9 inh: blockers of cytochrome P450 2C9 activity – biochemical, luminescence, ADME assay, primary screen; P11712; CYP2C9 Supersomes, luciferin-H conversion; inhibition, % at 5 µM; 96,000 compounds, 20% hits;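 active = blocking of liver enzyme CYP2C9 beyond about 50% at 5 µM, limit read from the data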
CYP2C19 activ: human CYP2C19 activators, primary screen, biochemical, luminescence; activation factor at 5 µM; 96,000 tested, under 10 active; recombinant CYP2C19, luciferin-H EGE luminescence; hits give high values; 0 = fully inhibited enzyme, 1 = untreated enzyme; AID 1025, 2008;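 active = activation factor of at least 2 at 5 µM in the primary screen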;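 also: 0 = wells with 2.5 mM tranylcypromine and 1 = vehicle-only wells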
CYP2C9 act: human CYP2C9 activators, primary screen, biochemical, luminescence. recombinant CYP2C9, luciferin-H conversion; hits give high values; factor 1 = untreated enzyme, 0 = blocked. activation factor at 5 µM. 96,000 compounds, 1.4% hits. AID 1024, 2008;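 active = activation factor of 2 or more for CYP2C9 at a 5 µM dose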;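 also: 0 = sulfaphenazole-blocked wells and 1 = vehicle-only wells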
PostGolgi yeast: phenotypic screen on post-Golgi transport, primary screen. post-Golgi transport phenotypic cell assay. inhibition, % at 10 µM. 98,000 compounds, 0.9% hits. AID 739, 2007;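 also: yeast cells grown in 1536-well plates; yeast grown about 18 h at 30C before absorbance read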
PostGolgi ctrl: growth inhibition of yeast control strain, primary screen, counter-screen for post-Golgi transport modulator project; efflux-deficient yeast background strain, growth absorbance A615, 16 h; inhibition, % at 10 µM; 98,000 compounds, 5% hits; AID 738, 2007
* = called active by the depositor; . = not tested or not shown. Rule as the data show it, unless noted: active = inhibition above about 30%; inactive = the rest.

SMILES | CYP2C19 inhib | CYP2C9 inh | CYP2C19 activ | CYP2C9 act | PostGolgi yeast | PostGolgi ctrl
Cc1nc2c(F)c(F)c(C(F)(F)F)c(F)c2[nH]1 | 61* | 27 | 0.4 | 0.7 | 8 | 20
CCOC(=O)c1sc2nc3n(c(=O)c2c1C)CCCCC3 | 74* | 57* | 0.3 | 0.4 | -5 | 30*
C=C(C)c1ccc(C(C)(C)NC(=O)NCc2ccco2)cc1 | 90* | 81* | 0.1 | 0.2 | -2 | 18
Cc1nnc(-c2cnn(-c3ccccc3)c2N)n1Cc1ccncc1 | 38 | 18 | 0.6 | 0.8 | 4 | 3
Cc1noc(C)c1C(=O)NCc1ccco1 | -8 | -7 | 1.1 | 1.1 | 0 | -4
COc1ccc(-n2c(SC3CCOC3=O)nc3ccccc3c2=O)cc1OC (configuration not stated) | 40 | 69* | 0.6 | 0.3 | -1 | 0
CS(=O)(=O)N(CC(=O)Nc1cccc(Cl)c1Cl)c1ccccc1 | 30 | 78* | 0.7 | 0.2 | -4 | -1
CN1c2ccccc2C(C)(C)C12C=Cc1cc(O)ccc1O2 (configuration not stated) | 76* | 61* | 0.2 | 0.4 | -4 | 17
CC1CCc2nc(NC(=O)C3CCCO3)sc2C1 (configuration not stated) | -5 | 3 | 1 | 1 | -2 | 6
CCOC(=O)N1CCN(c2nc(SC)nc3sc4c(c23)CC(C)(C)OC4)CC1 | 87* | 81* | 0.1 | 0.2 | . | .
Cn1c(CN2CCN(c3ccc(Cl)cc3)CC2)nc2ccccc21 | 64* | 15 | 0.4 | 0.9 | 5 | 6
O=C(OC1CCOC1=O)c1cc(-c2ccc(Br)cc2)nc2ccccc12 (configuration not stated) | 0 | 52* | 1 | 0.5 | -4 | 29
Cc1cc(NC(=O)CN2CCOCC2)n(-c2nc3ccccc3s2)n1 | 8 | 40 | 0.9 | 0.6 | 7 | 15
CCn1c2ccccc2c2cc(NC(=O)CSc3nnc(-c4cccc(Cl)c4)o3)ccc21 | 47 | 39 | 0.5 | 0.6 | -2 | 2
CCOc1ccc(C2C(C(=O)c3cccs3)=C(O)C(=O)N2CCCn2ccnc2)cc1 (configuration not stated) | 16 | 73* | 0.8 | 0.3 | . | .
COc1ccc(C)cc1NC(=O)NCCC1=CCCCC1 | 83* | 2 | 0.2 | 1 | 0 | 12
CCOC(=O)c1cc(-c2ccc(C#N)cc2)nc2c1c(C)nn2CCC#N | 11 | 52* | 0.9 | 0.5 | -2 | 16
CC1(C)CC(=O)C2=C(C1)Nc1cc3c(cc1C2c1ccc2c(c1)OCO2)OCO3 (configuration not stated) | 48 | 76* | 0.5 | 0.2 | -5 | 10
COc1ccc(NC2c3ccccc3C(=O)N2c2cccnc2)cc1Cl (configuration not stated) | 81* | 58* | 0.2 | 0.4 | 3 | 1
CCOc1cc(C)c(Cl)cc1S(=O)(=O)N1CCCC1 | 37 | -60 | 0.6 | 1.6 | -1 | 14
COc1cccc(NC(=O)N2CCOCC2)c1 | 0 | -1 | 1 | 1 | 2 | 24
COC(=O)c1[nH]c2cc(OC)ccc2c1N | 22 | 3 | 0.8 | 1 | -7 | 10
CC(C)(C)c1ccc(OCC(=O)NCc2ccco2)cc1 | 15 | 31 | 0.8 | 0.7 | -12 | 8
Cc1ccc(C)c(C(=O)CCC(=O)Nc2cccnc2)c1 | 48 | -23 | 0.5 | 1.2 | 6 | 1
COC(=O)c1ccc(CSc2nc3c(c(=O)n2-c2ccccc2)SCC3)o1 | 48 | 86* | 0.5 | 0.1 | -7 | 30
SMILES | CYP2C19 inhib | CYP2C9 inh | CYP2C19 activ | CYP2C9 act | PostGolgi yeast | PostGolgi ctrl
O=C(COC(=O)CSc1nnc(-c2ccc(Cl)cc2)o1)NCc1ccc2c(c1)OCO2 | -4 | -21 | 1 | 1.2 | -3 | 4
CSc1cccc(NC(=O)C2CCN(S(=O)(=O)c3ccc(F)cc3)CC2)c1 | 23 | -4 | 0.8 | 1 | -8 | 4
CCc1nc(OCCN(C)C)c2oc3ccccc3c2n1 | -9 | 6 | 1.1 | 0.9 | -2 | -7
CN(CC(=O)NC(c1ccccc1)c1ccccc1)Cc1nc2ccccc2c(=O)[nH]1 | 49 | 44 | 0.5 | 0.6 | -4 | 1
Cc1ccccc1NC(=O)CN(c1ccc(F)cc1)S(C)(=O)=O | 33 | 7 | 0.7 | 0.9 | 7 | 9
COc1ccc(C2C(C(C)=O)=C(O)C(=O)N2CCc2ccccc2)c(OC)c1 (configuration not stated) | 10 | 49 | 0.9 | 0.5 | 2 | -1
Cc1ccc(C(=O)COC(=O)c2cc(Cl)nc3ccccc23)cc1 | 65* | -53 | 0.3 | 1.5 | -4 | 13
CN1CCC(=NNC(=O)c2ccco2)CC1 | 6 | 5 | 0.9 | 0.9 | -5 | 7
COc1ccc(C2CC(c3ccc(Cl)c(Cl)c3)Nc3nc(N)nn32)cc1 (configuration not stated) | 16 | 24 | 0.8 | 0.8 | 1 | 36*
CC1CC(C(F)(F)C(F)(F)F)n2nc(C(=O)O)cc2N1 (configuration not stated) | -9 | -10 | 1.1 | 1.1 | 1 | 8
Cc1csc2nc(CNS(=O)(=O)c3ccc(-c4ccccc4)cc3)cn12 | . | . | . | . | 10 | 10
COc1cccc(-c2nn(C)c3sc(C(=O)N4CCOCC4)cc23)c1 | 32 | 60* | 0.7 | 0.4 | -2 | 9
NC1=NC2(CCN(Cc3ccccc3)CC2)n2c(nc3ccccc32)N1 | 26 | 57* | 0.7 | 0.4 | 5 | -2
COc1ccc2[nH]c(C)c(CCN3C(=O)OC(C)(C)C3(C)O)c2c1 (configuration not stated) | 99* | 86* | 0 | 0.1 | -9 | 13
COc1ccc2[nH]c(=O)c(CNc3cccc(C)c3)cc2c1 | 82* | 38 | 0.2 | 0.6 | 13 | 9

Source: PubChem BioAssay
